From the supplement of paper PMC12808144
A number with no mark means an inactive call.

Each molecule was assayed on Mel-DCC-11 (assay: cell viability relative to DMSO control (fraction of DMSO control); higher = less cytotoxic, active = 0.5 or less). Details: 1 µM; 120 h.
Outline: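 Three cell types were screened against 315 approved anti-cancer drugs from TargetMol, acoustically pre-spotted in 384-well plates at 1 µM in duplicate over 120 h: NHEM-hTERT immortalized melanocytes (2500/well), patient-derived Mel-DCC-11 and its resistant subline Mel-DCC-11-R (both 1500/well), all in 40 µl per well. The subline was tested alone and with 8 µM of its selecting drug. Viability, measured by luminescence, was normalised to vehicle controls and averaged across duplicates, with ATPlite 1step as the readout.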

Compound	cell viability
NC(=O)NO [Hydroxyurea]	0.899
COc1ccc2cc3[n+](cc2c1OC)CCc1cc2c(cc1-3)OCO2 [Berberine]	1.36
COC(=O)[C@]12CCC(C)(C)C[C@H]1[C@H]1C(=O)C=C3[C@@]4(C)C=C(C#N)C(=O)C(C)(C)[C@@H]4CC[C@@]3(C)[C@]1(C)CC2 [Bardoxolone Methyl]	0.711
COC(=O)N[C@@H](C)CNc1nccc(-c2cn(C(C)C)nc2-c2cc(Cl)cc(NS(C)(=O)=O)c2F)n1 [Encorafenib]	0.236 (active)
CCc1cc2c(cc1N1CCC(N3CCOCC3)CC1)C(C)(C)c1[nH]c3cc(C#N)ccc3c1C2=O [Alectinib]	1.2
Nc1ncn([C@@H]2O[C@H](CO)[C@@H](O)[C@H]2O)c(=O)n1 [Mylosar]	1.17
CC(=O)c1c(C)c2cnc(Nc3ccc(N4CCNCC4)cn3)nc2n(C2CCCC2)c1=O.O=S(=O)(O)CCO [Palbociclib Isethionate]	0.742
CCCCc1nc2cc(/C=C/C(=O)NO)ccc2n1CCN(CC)CC [Pracinostat]	1.1
CC(C)(CO)c1cc2cc(NC(=O)C3(c4ccc5c(c4)OC(F)(F)O5)CC3)c(F)cc2n1C[C@@H](O)CO	1.01
CCOc1cc2ncc(C#N)c(Nc3ccc(OCc4ccccn4)c(Cl)c3)c2cc1NC(=O)/C=C/CN(C)C [Neratinib]	1.03
CCN(CC)CCOc1ccc2c(c1)C(=O)c1cc(OCCN(CC)CC)ccc1-2.Cl.Cl [Tilorone dihydrochloride]	1.06
C[C@@H]1O[C@@H](O[C@H]2[C@H](Oc3cc(O)c4c(c3)O[C@H](c3ccc(O)cc3)CC4=O)O[C@H](CO)[C@@H](O)[C@@H]2O)[C@H](O)[C@H](O)[C@H]1O [Naringin]	0.983
COc1cc(NS(C)(=O)=O)ccc1Nc1c2ccccc2nc2ccccc12 [Amsacrine]	1.1
CCCS(=O)(=O)Nc1ccc(F)c(C(=O)c2c[nH]c3ncc(-c4ccc(Cl)cc4)cc23)c1F [Vemurafenib]	0.983
COc1cc2ncnc(Nc3ccc(F)c(Cl)c3)c2cc1NC(=O)/C=C/CN1CCCCC1 [Dacomitinib]	0.818
CS(=O)(=O)c1ccc(C2=C(c3ccccc3)C(=O)OC2)cc1 [Rofecoxib]	0.898
COC(=O)c1ccc2c(c1)NC(=O)/C2=C(\Nc1ccc(N(C)C(=O)CN2CCN(C)CC2)cc1)c1ccccc1 [Nintedanib]	0.982
Cl.N=C1CCCN1Cc1[nH]c(=O)[nH]c(=O)c1Cl [Tipiracil hydrochloride]	0.924
CC1(COc2ccc3c(c2)ncn3-c2ccc3cccc(N4CCC(N)CC4)c3n2)COC1 [Crenolanib]	1.81
COc1c2occc2cc2ccc(=O)oc12 [8-Methoxypsoralen]	0.799
C=CC(=O)Nc1cc(Nc2nccc(-c3cn(C)c4ccccc34)n2)c(OC)cc1N(C)CCN(C)C.CS(=O)(=O)O [Osimertinib mesylate]	0.859
COC(=O)N[C@H](C(=O)N1CC2(CC2)C[C@H]1c1ncc(-c2ccc3c(c2)C(F)(F)c2cc(-c4ccc5nc([C@@H]6[C@H]7CC[C@H](C7)N6C(=O)[C@@H](NC(=O)OC)C(C)C)[nH]c5c4)ccc2-3)[nH]1)C(C)C [Ledipasvir]	1.1
C[C@H]1O[C@@H](n2cc(F)c(=O)[nH]c2=O)[C@H](O)[C@@H]1O [Doxifluridine]	1.31
N#CC1(c2ccc(NC(=O)c3cccnc3NCc3ccncc3)cc2)CCCC1 [Apatinib]	1.03
CN(C)C/C=C/C(=O)Nc1cc2c(Nc3ccc(F)c(Cl)c3)ncnc2cc1O[C@H]1CCOC1.O=C(O)/C=C\C(=O)O.O=C(O)/C=C\C(=O)O [Afatinib Dimaleate]	0.711
CCNC(=O)[C@@H]1CCCN1C(=O)[C@H](CCCN=C(N)N)NC(=O)[C@H](CC(C)C)NC(=O)[C@@H](CC(C)C)NC(=O)[C@H](Cc1ccc(O)cc1)NC(=O)[C@H](CO)NC(=O)[C@H](Cc1c[nH]c2ccccc12)NC(=O)[C@H](Cc1cnc[nH]1)NC(=O)[C@@H]1CCC(=O)N1 [Leuprorelin Acetate]	0.683
